Screens deposited in PubChem BioAssay by National Center for Advancing Translational Sciences (NCATS).
A selection: hits, their analogues and other compounds. The true share with any hit is near 2.4%.
D2 PAM-1 = HTS Assay for Positive Allosteric Modulators of the Human D2 Dopamine Receptor: Primary Screen for Potentiators. D(2) dopamine receptor (Homo sapiens), P14416. HEK293 T-REx D2, calcium flux, EC20 dopamine potentiation. potentiation, % at 10 µM. 0.34% of 340,000 active. AID 485347, 2010;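 active = potentiation over 3 SD above the plate norm, cut at about 30% in these data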; note: 0% is about no effect
Target sequence (P14416 whole entry, looked up): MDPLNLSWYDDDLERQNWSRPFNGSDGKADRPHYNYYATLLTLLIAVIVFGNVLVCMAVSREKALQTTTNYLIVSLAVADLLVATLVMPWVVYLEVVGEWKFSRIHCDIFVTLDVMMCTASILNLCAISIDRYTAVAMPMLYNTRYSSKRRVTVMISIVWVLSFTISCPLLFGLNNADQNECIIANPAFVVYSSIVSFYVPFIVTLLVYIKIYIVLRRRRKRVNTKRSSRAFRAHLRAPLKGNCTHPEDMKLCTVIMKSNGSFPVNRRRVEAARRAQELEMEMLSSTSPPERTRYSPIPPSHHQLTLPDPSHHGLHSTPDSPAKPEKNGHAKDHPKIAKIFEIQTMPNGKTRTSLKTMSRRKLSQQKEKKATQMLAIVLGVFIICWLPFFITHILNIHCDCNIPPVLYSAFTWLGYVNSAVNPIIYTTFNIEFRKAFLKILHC
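Cells plated with tetracycline inducer and held overnight at 30 C; calcium dye loaded 30–90 min at room temperature; baseline taken, compound added and read 180 s; EC20 dopamine then added and read 180 s.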
D2 PAM-2 = Beta-Arrestin HTS for Positive Allosteric Modulators of the Human D2 Dopamine Receptor: Potentiators | DiscoveRx D2 beta-arrestin cells, luminescence, 90 min; 100% = 57 uM dopamine signal | potentiation, % (test concentration not listed) | 0.23% of 360,000 active | AID 624464, 2012; in the data active = potentiation above about 50%
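PathHunter beta-arrestin assay in DiscoveRx D2 cells. Compounds were added with an EC20 of dopamine (50 nM final) for 90 min at 37 deg C. Luminescence was read 1 h after detection reagent, with 57 uM dopamine as the EC100 control.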
D2 ag-1 = Beta-Arrestin HTS for Positive Allosteric Modulators of the Human D2 Dopamine Receptor: Agonists; DiscoveRx PathHunter D2 beta-arrestin, luminescence, 90 min; 100% = 57 uM dopamine signal; D(2) dopamine receptor (Homo sapiens), P14416; activation, % (test concentration not listed); 0.084% of 360,000 active; in the data active = activation above about 40%
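Agonist mode: compounds alone added to overnight-plated D2 PathHunter cells for 90 min at 37 C, with 57 uM final dopamine (EC100) defining full response. Beta-arrestin recruitment detected by chemiluminescent reagent, read after 1 h at ambient temperature.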
D2 antag = HTS Assay for Allosteric Antagonists of the Human D2 Dopamine Receptor: Primary Screen for Antagonists; HEK293 TREx D2 cells, calcium flux, dopamine EC80; D(2) dopamine receptor (Homo sapiens), P14416; inhibition, % at 10 µM; 2% of 340,000 active; in the data active = inhibition above about 30%; inactive = below that, where a call was filed; note: 0% is about no effect
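HEK293 T-REx D2 cells, tet-induced, calcium dye no-wash. Cpd pintool add, 180 s kinetic, then EC80 DA, 180 s kinetic. Ca flux read.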
D2 ag-2 = HTS Assay for Allosteric Agonists of the Human D2 Dopamine Receptor: Primary Screen for Agonists; 0.53% of 340,000 active; HEK293 T-REx D2 cells, calcium flux agonist mode; D(2) dopamine receptor (Homo sapiens), P14416; activation, % at 2 µM; AID 485358, 2010;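 active = activation over 3 SD above normal in the single-dose calcium agonist read, cut at about 30% in these data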; note: 0% is about no effect
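Agonism is scored from calcium flux in a force-coupled, inducible HEK293 cell line expressing D2, read kinetically for 180 s after compound addition against dopamine controls.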
* marks the source's active call; other numbers are inactive results; ? = inconclusive; · = no result shown.

SMILES	D2 PAM-1	D2 PAM-2	D2 ag-1	D2 antag	D2 ag-2
C=CCOc1ccc(C=Nc2ccc(OC)cc2)c(O)c1	48*	2	2	-6	0
Cc1cccc2sc(N(CCN(C)C)C(=O)/C=C/c3cccs3)nc12	-19	-43	-4	32*	0
CN1CCN(C2=Cc3ccccc3Sc3cc(F)c(F)cc32)CC1	0	-43	-4	-24	-2
CC(=O)Nc1sc(/C(C#N)=C\c2cccc(Cl)c2)nc1-c1ccc(C)cc1	-14	6	0	30*	61*
Cc1cc2c(s1)Nc1ccccc1N=C2N1CCN(C)CC1	·	·	·	77*	·
OC(CN1CCN(c2ccccc2)CC1)Cn1c2ccccc2c2ccccc21 (centres undefined)	-14	-29	-15	-13	0
COc1cc(=O)[nH]c(SCc2c(F)c(F)c(F)c(F)c2F)n1	95*	-5	3	-1	-1
CC1=CC(=O)CC2C1(C)CCC(C)C2(C)CCC(C)CC(=O)O (centres undefined)	2	-18	2	32*	0
O=C1c2ccccc2-c2nc3ccccc3n21	35*	-1	-2	16	0
CC1(C)Cc2c(sc3c2C(=O)N(c2ccccc2)C2=NCCN23)CS1	46*	-22	-5	17	-1
c1ccc(-c2ccccc2OCCOCCN2CCCCC2)cc1	-25	-26	-6	87*	0
COc1ccc(-c2cc(C(=O)Nc3c(C(=O)c4ccc(C)cc4)oc4ccccc34)no2)cc1	8	·	·	·	2
CCOc1ccc(CNC(=O)C2CCCN(S(C)(=O)=O)C2)cc1OC (centres undefined)	4	-7	-1	52*	0
N/C(=N\OC(=O)c1ccccc1F)c1cccc([N+](=O)[O-])c1	6	16	66*	6	4
Cc1ccc(COC(=O)c2cccc(S(=O)(=O)N3CCCCCC3)c2)cc1	12	-14	0	43*	1
Cc1cc(C)cc(N=c2c([N+](=O)[O-])nn(-c3cccc(Cl)c3)n2O)c1	-11	97*	9	10	-2
CCCCCCCNC(=O)C1(CC2CC(c3ccc(Cl)cc3)=NO2)CCN(C(=O)c2cc(OCC)c(OCC)c(OCC)c2)CC1 (centres undefined)	-11	-7	0	44*	1
CC(=O)Nc1ccc(S(=O)(=O)NC2(C(F)(F)F)NC(=O)N(C3CCCC3)C2=O)cc1 (centres undefined)	33*	3	0	1	-2
CCOc1ccc(CNc2ccc(N3CCN(Cc4ccccc4)CC3)cc2)cc1	-8	-23	3	59*	0
COC(=O)c1cc(C(=O)OCC(=O)NNC(=O)c2cccs2)cc([N+](=O)[O-])c1	-10	71*	8	-6	0
C/C(=N\OCc1ccc(C#N)cc1)c1ccccc1	11	-3	1	-5	0
CC(=O)N1CCN(C(=O)c2cccc(S(=O)(=O)Nc3c(C)n(C)n(-c4ccccc4)c3=O)c2)CC1	-5	-14	1	51*	0
Cc1cc(C)cc(NC(=S)NC2CC3CCC(C2)N3Cc2ccco2)c1 (centres undefined)	-15	-23	-9	46*	0
Cc1ccc(Oc2nc(-c3ccccc3)ncc2S(C)(=O)=O)cc1	9	7	-3	9	0
CCSc1nnc(NC(=O)c2ccc(Br)s2)s1	0	-18	-2	-11	1
SMILES	D2 PAM-1	D2 PAM-2	D2 ag-1	D2 antag	D2 ag-2
CN(CCCNC(=O)C1CCC(=O)N1Cc1ccccc1Cl)c1ccccc1 (centres undefined)	-5	-5	0	10	0
C[N+](C)(CCOc1ccccc1)Cc1ccccc1 (tested in a mixture with another compound)	-6	74*	?	29	0
COc1cccc2sc3ccc(C#CC4(N)CCCCC4)cc3c(=O)c12	-4	-6	-2	31*	1
Fc1ccc(-n2cc(-c3ccccc3)c3c(NC4CCCCC4)ncnc32)cc1	12	·	·	·	0
Cc1cc2nc(NC(=O)C3(C)CCN(C)C3)[nH]c2cc1C (centres undefined)	·	-11	-6	·	·
CCOc1ccccc1NC(=O)CCc1c(C)nc2c(c(C)nn2-c2ccccc2)c1C	-3	·	·	·	0
CCOC(=O)c1sc(NC(=O)C(C)Sc2nc(-c3ccccc3)cc(C(F)(F)F)n2)c(C(=O)OC)c1C (centres undefined)	0	·	·	·	0
CCN1CCc2c(C#N)c(NCc3ccccc3)nc(N(CC)CC)c2C1	-8	-37	-2	46*	3
CCN(CC)c1ccc(S(=O)(=O)N2CCOCC2)cc1NC(=O)COC(=O)/C=C/c1ccc(C)o1	3	12	0	-5	1
Cc1ccc(Cn2c(=O)n(CCc3ccccc3)c(=O)c3c(C)c(C)sc32)cc1	22	·	·	·	·
C(=NN1CCCCCC1)c1ccc2c(c1)OCO2	·	-17	-1	·	·
CCn1cc(C(=O)NCCc2ccc(OC)c(OC)c2)c(=O)c2cc(S(=O)(=O)N3CCc4ccccc4C3)ccc21	-1	·	·	·	0
COc1ccc(CNCc2ccc3c(c2)n(C)c(=O)n3C)cc1	-18	·	·	·	0
O=C(Cc1cn2ccsc2n1)OCc1ccccc1	-3	-5	3	32*	0
COc1ccc(CCN(C)C(=O)CCNS(=O)(=O)c2ccccc2C(F)(F)F)cc1OC	7	6	-1	35*	0
O=[N+]([O-])c1nn(-c2ccc3c(c2)OCCO3)n(O)c1=NCCC1=CCCCC1	3	147*	?	6	1
O=C(C1CCN(S(=O)(=O)c2cccc3nsnc23)CC1)N1CCn2c1nc1ccccc12	·	-58	-17	·	·
C(=N\Nc1nc(-c2ccccc2)cs1)/c1cccs1	5	63*	13	-11	-1
Cc1ccc(Nc2c(-c3ccc(N(C)C)cc3)nc3ccccn23)cc1	-1	·	·	·	0
CC(=O)c1ccc(OCC(O)CN2CCN(CC(O)COc3ccc(C(C)=O)cc3)CC2)cc1 (centres undefined)	-1	1	-1	-11	0
CCOc1cccc(C(=O)N(Cc2ccc(C(C)C)cc2)C2CCS(=O)(=O)C2)c1 (centres undefined)	-3	·	·	·	0
COc1ccc(OC)c(CN2CCN(c3ccccc3OC)CC2)c1	-3	-20	-2	-2	0
